PrPC surface inh: inhibitors of human cell surface prion protein PrPC, primary screen, cell-based, TR-FRET; Major prion protein (Homo sapiens), P04156; TR-FRET read-out; inhibition, % at 13.8 µM; 0.43% of 370,000 active; AID 720596, 2013; in the data active = inhibition above about 24%; note: 0% = median of the test wells and 100% = reference compound wells
GDH-TPI inh: GDH-TPI coupling enzyme inhibitors, primary screen, artefact control for M. tuberculosis FBA inhibitor project, biochemical, absorbance, full deck; GDH-TPI coupled enzyme counterscreen, NADH absorbance; inhibition, % at 4.8 µM; 1.2% of 360,000 active; AID 588335, 2011; in the data active = inhibition above about 30%;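 note: 0% = DMSO wells and 100% = wells lacking the enzyme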
SARS 3CLpro inh: SARS-CoV 3CLpro protease inhibitors, primary screen, biochemical, quenched FRET; recombinant SARS-CoV 3CLpro, quenched FRET peptide cleavage; inhibition, % at 6 µM; 0.14% of 290,000 active; AID 1706, 2009; in the data active = inhibition above about 12%
FBA Mtb inh: Mtb FBA enzyme inhibitors, primary screen, biochemical, fluorescence, strain H37Rv; Fructose-bisphosphate aldolase (Mycobacterium tuberculosis (strain ATCC 25618 / H37Rv)), …; purified M. tuberculosis FBA, fluorescence read-out; inhibition, % at 1 µM; 2.3% of 360,000 active; AID 588726, 2011; in the data active = inhibition above about 27%;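 note: 0% = vehicle and 100% = reference inhibitor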
Target sequence (P9WQA3 whole entry, looked up): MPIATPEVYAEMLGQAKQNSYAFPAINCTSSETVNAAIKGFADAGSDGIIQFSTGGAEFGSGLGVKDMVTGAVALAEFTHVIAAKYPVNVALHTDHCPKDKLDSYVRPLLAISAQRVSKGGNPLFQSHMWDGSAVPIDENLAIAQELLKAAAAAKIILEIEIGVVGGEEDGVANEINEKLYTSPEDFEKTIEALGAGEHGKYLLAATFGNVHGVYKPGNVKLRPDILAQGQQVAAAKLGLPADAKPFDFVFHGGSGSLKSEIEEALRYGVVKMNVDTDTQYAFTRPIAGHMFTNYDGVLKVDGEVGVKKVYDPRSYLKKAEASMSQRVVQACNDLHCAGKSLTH
Vc quorum ag: inducers of Vibrio cholerae quorum light production without autoinducers, primary screen, BH1578 luxS cqsA deficient, single point; V. cholerae BH1578 lux reporter, luminescence, 6 h; activation, % at 18.7 µM; 0.16% of 350,000 active; in the data active = activation mostly above about 9.7%, no sharp cut-off
Numbers without * were called inactive. An excerpt weighted towards active compounds, which were near 3.9% of everything screened.

How did Cc1cccc(NC(=O)c2ccc3[nH]c(=O)c(=O)[nH]c3c2)n1 do in these assays?
PrPC surface inh: 2; GDH-TPI inh: 32*; SARS 3CLpro inh: -5; FBA Mtb inh: 6; Vc quorum ag: -2

Results for C[C@H](c1ccccc1)N1C[C@@H](COCc2ccccc2)Oc2cccc(Oc3ccc(F)cc3)c2S1(=O)=O ?
PrPC surface inh: 3

How did Nc1nnnn1/N=C/c1cc(Cl)ccc1O do in these assays?
PrPC surface inh: -2; GDH-TPI inh: 0; SARS 3CLpro inh: 0; FBA Mtb inh: 2; Vc quorum ag: -1

How did COCCCNc1oc(-c2ccccc2OC)nc1C#N do in these assays?
PrPC surface inh: -5; GDH-TPI inh: 40*; SARS 3CLpro inh: 2; FBA Mtb inh: active; Vc quorum ag: inactive

What do the screens show for `Nc1ccc(C(=O)Nc2ccc3nc(-c4cccnc4)[nH]c3c2)cc1`?
PrPC surface inh: 1; GDH-TPI inh: 37*; SARS 3CLpro inh: -3; FBA Mtb inh: -4; Vc quorum ag: -1

What do the screens show for `Cc1cn(C2CCCO2)c(=O)nc1N` (stereo not drawn)?
PrPC surface inh: 4; GDH-TPI inh: 3; FBA Mtb inh: 2; Vc quorum ag: 1

What do the screens show for `Cc1cc(C(=O)Cn2cnc3ccc(Cl)cc3c2=O)c(C)n1C1CC1`?
PrPC surface inh: -1; GDH-TPI inh: 2; FBA Mtb inh: 0; Vc quorum ag: -1

Results for CCOC(=O)Cc1c(-c2cccc(Br)c2)nc2c3ccccc3ccn12 ?
PrPC surface inh: 0

How did CCOC(=O)Cn1nc(C)c(NC(=O)c2ccc(Cl)c([N+](=O)[O-])c2)c1C do in these assays?
PrPC surface inh: -20; GDH-TPI inh: 7; SARS 3CLpro inh: 3; FBA Mtb inh: 3; Vc quorum ag: 1

Results for O=C(NCCc1nc2ccccc2[nH]1)/C(=C/c1ccco1)NC(=O)c1ccc(Br)o1 ?
PrPC surface inh: -12; GDH-TPI inh: 33*; SARS 3CLpro inh: 2; FBA Mtb inh: -2; Vc quorum ag: 0

How did O=C(O)c1cccc(-c2nc3ccccc3[nH]2)c1 do in these assays?
PrPC surface inh: -8; GDH-TPI inh: 7; SARS 3CLpro inh: 3; FBA Mtb inh: 112*; Vc quorum ag: -1

What do the screens show for `O=C(Nc1ccc2nn(-c3ccccc3)nc2c1)c1cccnc1`?
PrPC surface inh: -2; GDH-TPI inh: 35*; SARS 3CLpro inh: 0; FBA Mtb inh: -1; Vc quorum ag: inactive

What do the screens show for `O=C(NCC(=O)N1CCN(S(=O)(=O)c2ccccc2F)CC1)c1ccc(Br)o1`?
PrPC surface inh: 1; GDH-TPI inh: 2; SARS 3CLpro inh: -2; FBA Mtb inh: 3; Vc quorum ag: inactive

What do the screens show for `COCCn1c(N)c(C#N)c2nc3ccccc3nc21`?
PrPC surface inh: -14; GDH-TPI inh: 9; SARS 3CLpro inh: -4; FBA Mtb inh: 115*; Vc quorum ag: -8

What do the screens show for `CS(=O)(=O)Nc1ccc(-c2cnc3cccnn23)cc1`?
PrPC surface inh: -14; GDH-TPI inh: 14; FBA Mtb inh: 7; Vc quorum ag: inactive

What do the screens show for `N=c1c(C(=O)NCC2CCCO2)cc2c(=O)n3ccccc3nc2n1C1CCCCC1` (stereo not drawn)?
PrPC surface inh: -21; GDH-TPI inh: 1; SARS 3CLpro inh: 2; FBA Mtb inh: active; Vc quorum ag: 0

How did COCc1cc(=O)n2c([nH]c3ccccc32)c1C#N do in these assays?
PrPC surface inh: -3; GDH-TPI inh: 19; SARS 3CLpro inh: -3; FBA Mtb inh: active; Vc quorum ag: inactive

How did C=CCNC(=O)Nc1ccc(Cl)cn1 do in these assays?
PrPC surface inh: 7; GDH-TPI inh: -3; SARS 3CLpro inh: -3; FBA Mtb inh: -4

What do the screens show for `c1cncc(Nc2c3ccccc3nc3ccccc23)c1`?
PrPC surface inh: -7; GDH-TPI inh: 10; SARS 3CLpro inh: -3; FBA Mtb inh: 40*; Vc quorum ag: 1

What do the screens show for `Fc1cccc(Cc2c(-c3ccccc3)nc3ccc(Cl)cn23)c1`?
PrPC surface inh: 6; FBA Mtb inh: 2

What do the screens show for `CC(C)(C)c1cc(NS(=O)(=O)c2ccc(Br)s2)no1`?
PrPC surface inh: 8; GDH-TPI inh: 4; SARS 3CLpro inh: 4; FBA Mtb inh: 2; Vc quorum ag: -1

How did CCOC(=O)c1sc(NC(=O)CSc2nnc(Cc3ccccc3)o2)c(C#N)c1C do in these assays?
GDH-TPI inh: 27; SARS 3CLpro inh: 3; FBA Mtb inh: -3; Vc quorum ag: -1

What do the screens show for `C(=C\c1nnc(-c2cccs2)o1)/c1ccccc1`?
PrPC surface inh: -10; GDH-TPI inh: 51*; SARS 3CLpro inh: -1; FBA Mtb inh: 18; Vc quorum ag: inactive

What do the screens show for `O=C(Nc1ccc2oc(-c3ccccc3)nc2c1)C1CCCO1` (stereo not drawn)?
PrPC surface inh: 2; GDH-TPI inh: 12; SARS 3CLpro inh: 2; FBA Mtb inh: active; Vc quorum ag: 0

What do the screens show for `COc1ccc2oc(=O)c(C(=O)N3CCN(c4ccccc4)CC3)cc2c1`?
PrPC surface inh: -5; GDH-TPI inh: 14; SARS 3CLpro inh: 6; FBA Mtb inh: 2; Vc quorum ag: inactive

How did COc1cc2cc(C)c(SCC(=O)N3CCN(C(=O)c4ccco4)CC3)nc2cc1OC do in these assays?
PrPC surface inh: -2; GDH-TPI inh: 44*; SARS 3CLpro inh: -7; FBA Mtb inh: 10; Vc quorum ag: 0

What do the screens show for `CC(C)(C)NC(=O)C[C@H]1C[C@H](C(=O)N2CCCCC2)[C@@]2(C)c3[nH]c4cc(-c5ccco5)ccc4c3CCN2C1=O`?
PrPC surface inh: 4; GDH-TPI inh: 3; FBA Mtb inh: 21; Vc quorum ag: 0

How did Cc1cccc(C)c1NC(=O)COC(=O)[C@@H]1CCCN1C(=O)c1cccs1 do in these assays?
PrPC surface inh: 4; GDH-TPI inh: 2; FBA Mtb inh: 0; Vc quorum ag: inactive
